Assay results from PubChem BioAssay (NCI).
About 83,000 compounds went through this panel and 20% of them were active in at least one assay; those are over-represented in the sample as a whole.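 Testing used 96-well plates and a 48-hour single-concentration exposure. Example: -40 means 40% of the starting cells died.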 The source made the active and inactive calls. The calls were made as follows: active = growth percent below 10; inactive = the rest.

Assays:
Assay in all cases: NCI-60 one-dose screen, 48 h (100 = growth as untreated, 0 = no growth, -100 = all killed)
Details in all cases: 10 µM unless noted
NCI-H23 lung = tested on: NCI-H23 lung
NCI-H226 lung = tested on: NCI-H226 lung
NCI-H322M lung = tested on: NCI-H322M lung
HOP-62 NSCLC = tested on: HOP-62 NSCLC
NCI-H460 lung = tested on: NCI-H460 lung
HOP-92 NSCLC = tested on: HOP-92 NSCLC
NCI-H522 lung = tested on: NCI-H522 lung
A549/ATCC NSCLC = tested on: A549/ATCC NSCLC
786-0 renal = tested on: 786-0 renal
COLO 205 colon = tested on: COLO 205 colon
DU-145 prostate = tested on: DU-145 prostate
K-562 leukemia = tested on: K-562 leukemia
MALME-3M melanoma = tested on: MALME-3M melanoma
MDA-MB-231 breast = tested on: MDA-MB-231 breast
RXF 393 renal = tested on: RXF 393 renal
SF-268 CNS = tested on: SF-268 CNS
SF-295 CNS = tested on: SF-295 CNS
SF-539 CNS = tested on: SF-539 CNS
UACC-257 melanoma = tested on: UACC-257 melanoma
M14 melanoma = tested on: M14 melanoma

Measured: growth

CC[C@H](C)[C@H](NC(=O)[C@H]1CCCCN1C)C(=O)N(C)[C@H](C[C@@H](OC(C)=O)c1cccc(C(=O)N[C@@H](Cc2ccccc2)C[C@H](C)C(=O)O)n1)C(C)C
inactive: NCI-H23 lung 24.3% | NCI-H226 lung 19.7% | NCI-H322M lung 45.2% | HOP-92 NSCLC 37% | A549/ATCC NSCLC 11.4% | 786-0 renal 23.1% | MALME-3M melanoma 64.1% | RXF 393 renal 31.2% | SF-268 CNS 18% | UACC-257 melanoma 47.9% | M14 melanoma 10%
active: HOP-62 NSCLC 1.64% | NCI-H460 lung 7.49% | NCI-H522 lung -12.8% | COLO 205 colon -66.1% | DU-145 prostate -16.1% | K-562 leukemia 7.77% | MDA-MB-231 breast -0.17% | SF-295 CNS 2.98% | SF-539 CNS -10.7%

CCC(C)(C)[C@H](NC(=O)[C@H]1CCCCN1C)C(=O)N(C)[C@H](C[C@@H](OC(C)=O)c1nc(C(=O)N[C@@H](Cc2ccccc2)C[C@H](C)C(=O)O)cs1)C(C)C
inactive: NCI-H23 lung 29.8% | NCI-H322M lung 41.5% | HOP-62 NSCLC 15% | HOP-92 NSCLC 19.4% | A549/ATCC NSCLC 13.1% | 786-0 renal 10.8% | MALME-3M melanoma 27.4% | MDA-MB-231 breast 15.7% | RXF 393 renal 38.4% | SF-268 CNS 23.3% | UACC-257 melanoma 55.5%
active: NCI-H226 lung -44.7% | NCI-H460 lung 5.25% | NCI-H522 lung -32.1% | COLO 205 colon -51.2% | DU-145 prostate 0.164% | K-562 leukemia 6.58% | SF-295 CNS -7.51% | SF-539 CNS -31% | M14 melanoma -19.3%

COC(=O)[C@@H](C)C[C@H](Cc1ccccc1)NC(=O)c1csc([C@@H](C[C@H](C(C)C)N(C)C(=O)C2(NC(=O)[C@H]3CCCCN3C)CC2)OC(C)=O)n1
inactive: NCI-H23 lung 15.7% | NCI-H226 lung 50.8% | NCI-H322M lung 44.8% | A549/ATCC NSCLC 11.7% | 786-0 renal 17.6% | MALME-3M melanoma 73.3% | MDA-MB-231 breast 13.4% | RXF 393 renal 77.5% | SF-268 CNS 17.5% | UACC-257 melanoma 56%
active: HOP-62 NSCLC 9.05% | NCI-H460 lung 3.12% | HOP-92 NSCLC -3.99% | NCI-H522 lung 1.55% | COLO 205 colon -55% | DU-145 prostate 7.25% | K-562 leukemia 3.8% | SF-295 CNS 4.29% | SF-539 CNS -10.4% | M14 melanoma 0.0884%

COc1cc(/C=C/[N+](=O)[O-])cc(OC)c1
inactive: NCI-H322M lung 84.6% | HOP-62 NSCLC 35.9% | NCI-H460 lung 40.6% | HOP-92 NSCLC 28.9% | A549/ATCC NSCLC 28.6% | MALME-3M melanoma 24.1% | MDA-MB-231 breast 13.4% | SF-268 CNS 25.7% | SF-295 CNS 46.5%
active: NCI-H23 lung -47.3% | NCI-H226 lung -31.2% | NCI-H522 lung -40.1% | 786-0 renal -45.3% | COLO 205 colon -49.4% | DU-145 prostate -63% | K-562 leukemia 0.863% | RXF 393 renal -90% | SF-539 CNS -72.2% | UACC-257 melanoma -16.4% | M14 melanoma -30.1%

C/C(Cc1ccc(Cl)cc1)=C(\c1ccc(OCCN2CCOCC2)cc1)c1ccc(OC(=O)Cc2ccccc2)cc1
inactive: NCI-H23 lung 92.9% | NCI-H226 lung 101% | NCI-H322M lung 83% | HOP-62 NSCLC 102% | NCI-H460 lung 95.8% | HOP-92 NSCLC 77.2% | NCI-H522 lung 69.7% | A549/ATCC NSCLC 78.9% | 786-0 renal 92.6% | COLO 205 colon 99.8% | DU-145 prostate 107% | K-562 leukemia 79.5% | MALME-3M melanoma 99% | MDA-MB-231 breast 96.5% | RXF 393 renal 94.7% | SF-268 CNS 95.6% | SF-295 CNS 99.9% | SF-539 CNS 108% | UACC-257 melanoma 86.1% | M14 melanoma 89.4%

O=NN1CCCc2cccc(O)c21
inactive: NCI-H226 lung 76.5% | NCI-H322M lung 41.8% | HOP-62 NSCLC 31.9% | HOP-92 NSCLC 71.6% | A549/ATCC NSCLC 37.6% | 786-0 renal 27.2% | COLO 205 colon 94% | DU-145 prostate 10.8% | MALME-3M melanoma 38.3% | MDA-MB-231 breast 78.8% | SF-268 CNS 27.8% | SF-295 CNS 31% | UACC-257 melanoma 57.4% | M14 melanoma 22.2%
active: NCI-H23 lung -6.22% | NCI-H460 lung 4.79% | NCI-H522 lung -21.7% | K-562 leukemia 9.43% | RXF 393 renal -4.04% | SF-539 CNS -32.8%

COC(=O)[C@@H](C)C[C@H](Cc1ccccc1)NC(=O)c1csc([C@@H](C[C@H](C(C)C)N(C)C(=O)[C@@H](NC(=O)[C@H]2CCCCN2C)c2ccc(F)cc2)OC(C)=O)n1
active: HOP-62 NSCLC 3.87% | NCI-H460 lung 3.62% | HOP-92 NSCLC 4.81% | NCI-H522 lung -2.85% | COLO 205 colon -53.8% | DU-145 prostate 6.65% | K-562 leukemia 2.45% | MDA-MB-231 breast -9.8% | SF-295 CNS 3.25% | SF-539 CNS -17.9% | M14 melanoma -6.9%
inactive: NCI-H23 lung 25.6% | NCI-H226 lung 29.4% | NCI-H322M lung 37.4% | A549/ATCC NSCLC 13.9% | 786-0 renal 15.7% | MALME-3M melanoma 65.8% | RXF 393 renal 74.7% | SF-268 CNS 13.2% | UACC-257 melanoma 53.2%

N#Cc1c(Br)n(C2OC(CO)C(O)C2O)c2ncnc(N)c12 (stereo not given)
inactive: NCI-H23 lung 74.4% | NCI-H226 lung 135% | NCI-H322M lung 81% | HOP-62 NSCLC 101% | NCI-H460 lung 34% | HOP-92 NSCLC 52.7% | NCI-H522 lung 60.5% | A549/ATCC NSCLC 13.4% | 786-0 renal 89.1% | COLO 205 colon 18.2% | DU-145 prostate 17.8% | K-562 leukemia 20.8% | MALME-3M melanoma 108% | MDA-MB-231 breast 97.1% | RXF 393 renal 13.8% | SF-268 CNS 55% | SF-295 CNS 87.5% | SF-539 CNS 102% | UACC-257 melanoma 80.3% | M14 melanoma 60%

CC[C@H](C)[C@H](NC(=O)c1ccccn1)C(=O)N(C)[C@H](C[C@@H](OC(C)=O)c1nc(C(=O)N[C@@H](Cc2ccccc2)C[C@H](C)C(=O)OC)cs1)C(C)C
inactive: NCI-H23 lung 28.3% | NCI-H226 lung 25.4% | NCI-H322M lung 58.2% | HOP-62 NSCLC 26.9% | HOP-92 NSCLC 91.9% | A549/ATCC NSCLC 32.2% | 786-0 renal 30.4% | K-562 leukemia 10.8% | MALME-3M melanoma 53.8% | MDA-MB-231 breast 15.8% | SF-268 CNS 32.3% | UACC-257 melanoma 69.8%
active: NCI-H460 lung 9.13% | NCI-H522 lung -33.8% | COLO 205 colon -21.2% | DU-145 prostate 6.32% | RXF 393 renal -11.2% | SF-295 CNS 7.86% | SF-539 CNS -24% | M14 melanoma 4.96%

O=C1CC2(CC3(Cl)C(Cl)=C(Cl)C2(Cl)C3(Cl)Cl)C(=O)O1 (stereo not given)
inactive: NCI-H23 lung 96.8% | NCI-H226 lung 110% | NCI-H322M lung 99.3% | HOP-62 NSCLC 91.6% | NCI-H460 lung 112% | HOP-92 NSCLC 107% | NCI-H522 lung 102% | A549/ATCC NSCLC 105% | 786-0 renal 96.3% | COLO 205 colon 126% | DU-145 prostate 101% | K-562 leukemia 97.9% | MALME-3M melanoma 101% | MDA-MB-231 breast 128% | RXF 393 renal 107% | SF-268 CNS 114% | SF-295 CNS 100% | SF-539 CNS 114% | UACC-257 melanoma 107% | M14 melanoma 95.4%

C#C[C@]1(OC(=O)CCCCCC)CC[C@H]2[C@@H]3CCC4=CC(=O)CC[C@@H]4[C@H]3CC[C@@]21C
inactive: NCI-H23 lung 19% | NCI-H226 lung 54.8% | NCI-H322M lung 49.5% | HOP-62 NSCLC 35.5% | NCI-H460 lung 21.2% | HOP-92 NSCLC 58.6% | NCI-H522 lung 20.5% | A549/ATCC NSCLC 46.1% | 786-0 renal 56.5% | COLO 205 colon 29.3% | DU-145 prostate 72.1% | K-562 leukemia 20.7% | MALME-3M melanoma 77.1% | MDA-MB-231 breast 59.7% | RXF 393 renal 58.8% | SF-268 CNS 50.7% | SF-295 CNS 32.2% | SF-539 CNS 47.9% | UACC-257 melanoma 55% | M14 melanoma 25.6%

CN[C@@]1(c2ccccc2Cl)CCCC[C@@H]1NCC1CCCO1 (stereo not given in full)
inactive: NCI-H23 lung 97.4% | NCI-H226 lung 97.8% | NCI-H322M lung 94.1% | HOP-62 NSCLC 97.4% | NCI-H460 lung 110% | HOP-92 NSCLC 92% | NCI-H522 lung 91.3% | A549/ATCC NSCLC 98% | 786-0 renal 97.7% | COLO 205 colon 109% | DU-145 prostate 111% | K-562 leukemia 100% | MALME-3M melanoma 95.3% | MDA-MB-231 breast 105% | RXF 393 renal 106% | SF-268 CNS 103% | SF-295 CNS 98.2% | SF-539 CNS 97% | UACC-257 melanoma 96.5% | M14 melanoma 101%

COC1CC2c3ccccc3C1C(C)=[N+]2C (stereo not given)
inactive: NCI-H23 lung 89.3% | NCI-H226 lung 90.8% | NCI-H322M lung 99.5% | HOP-62 NSCLC 110% | NCI-H460 lung 106% | HOP-92 NSCLC 98.7% | NCI-H522 lung 79.8% | A549/ATCC NSCLC 96% | 786-0 renal 98.9% | COLO 205 colon 120% | DU-145 prostate 110% | K-562 leukemia 110% | MALME-3M melanoma 88.7% | MDA-MB-231 breast 99.5% | RXF 393 renal 98% | SF-268 CNS 107% | SF-295 CNS 94.2% | SF-539 CNS 102% | UACC-257 melanoma 95.6% | M14 melanoma 103%

CC(C)(NC(=O)O[C@@H]1CN2CCC1CC2)c1csc(-c2ccc(F)cc2)n1
inactive: NCI-H23 lung 96.3% | NCI-H226 lung 89.9% | NCI-H322M lung 98.9% | HOP-62 NSCLC 99.4% | NCI-H460 lung 101% | HOP-92 NSCLC 98% | NCI-H522 lung 95.4% | A549/ATCC NSCLC 101% | 786-0 renal 99.3% | COLO 205 colon 111% | DU-145 prostate 112% | K-562 leukemia 94.5% | MALME-3M melanoma 97.1% | MDA-MB-231 breast 102% | RXF 393 renal 105% | SF-268 CNS 88.7% | SF-295 CNS 101% | SF-539 CNS 95.3% | UACC-257 melanoma 102% | M14 melanoma 84.9%
